# In all, about 2,300 compounds went through this assay and about 55 (2%) were called active.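 Rule for the calls: active = duplicate-averaged calcium signal over 20% of the ionomycin maximum, relative to buffer baseline; inactive = the rest.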 The list comes from a sample in which actives are over-represented; it also holds similar structures and randomly drawn compounds.
# Assay: calcium mobilization in TMEM16A/YFP HEK293 cells, confirmation, counter-screen for TMEM16A inhibitor project (AID 652231);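 for calcium response (% of ionomycin): each well's signal is peak minus trough fluorescence divided by its pre-addition baseline; 0% = buffer wells and 100% = ionomycin wells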
# Conditions: TMEM16A/YFP HEK293, Fluo4 calcium mobilization, at 10 µM; stronger effect = higher value
row,SMILES,calcium response (% of ionomycin)
1,O=c1cc(C(F)(F)F)[nH]c(=O)n1C1CCCCC1,inactive
2,S=C(NCc1ccc(Cl)cc1)NC12CC3CC(CC(C3)C1)C2,inactive
3,Cn1c(CCN2CCCCCC2)nc2cc(NC(=O)Nc3ccccc3)ccc21,inactive
4,S=C(NCC1CCCO1)N1CCN(c2ccc(Cl)c(Cl)c2)CC1 (configuration not stated),inactive
5,CCCc1cc(=S)n2c([nH]c3ccccc32)c1C#N,inactive
6,COc1ccc(OCC(=O)NCCc2ccc(S(N)(=O)=O)cc2)cc1,inactive
7,Cc1nc(C)c(-c2csc(NCCc3ccccc3)n2)s1,inactive
8,CC(C)CNC(=S)NNC(=O)c1nn(C)cc1Cl,inactive
9,C=CCSc1nsc(NC(=O)Nc2cccc(C(C)=O)c2)n1,inactive
10,Cc1ccc(-n2ncc3c(N4CCN(c5ccc(F)cc5)CC4)ncnc32)c(C)c1,inactive
11,CCOC(=O)C(Sc1ncc(C#N)c(N)n1)C(C)C (configuration not stated),inactive
12,CCOC(=O)C1CCN(c2ncnc3c2oc2ccc(Br)cc23)CC1,inactive
13,O=C(NCCc1ccc2c(c1)OCCO2)c1cc2ccccc2o1,inactive
14,CC(NC(=O)c1ccco1)C(=O)Nc1nc(-c2ccccn2)cs1 (configuration not stated),inactive
15,CC1=NN(c2cccc(Cl)c2)C(=O)C12CC(C)=C(C)CS2 (configuration not stated),inactive
16,N#CC1=C(SCc2ccccc2)NC(=O)C(C#N)C12CCCC2 (configuration not stated),inactive
17,N#Cc1nc(N)nc(N(c2ccccc2)c2ccccc2)n1,inactive
18,CCN(CC)S(=O)(=O)c1ccc(N(C)Cc2ccc(C(F)(F)F)cc2)nc1,inactive
19,Cc1ccccc1-n1nnnc1SCCCC(=O)c1ccc(F)cc1,inactive
20,c1ccc(-c2nnc(SCc3nc4ccccc4[nH]3)o2)cc1,inactive
21,Cc1ccc(-n2[nH]c(C)c(/C=N/N3C(=O)c4cccc5cccc(c45)C3=O)c2=O)cc1,43.5% (active)
22,Fc1ccc2[nH]c3c(N4CCSCC4)ncnc3c2c1,inactive
23,Cc1cc(C=O)c(C)n1-c1ccc(NC2CCCCC2)c([N+](=O)[O-])c1,inactive
24,CCOC(=O)N1CCN(C(=O)c2ccc3c(c2)N(Cc2ccc(C)cc2)CCS3)CC1,inactive
25,COc1ccc(-n2c(C)cc(C(=O)CSc3nnc(-c4cccs4)o3)c2C)cc1,inactive
26,O=C(CSCc1ccc(Cl)cc1)N1CCN(Cc2ccc3c(c2)OCO3)CC1,inactive

row,SMILES,calcium response (% of ionomycin)
1,O=C(Nc1ccccc1)c1ccccc1NC(=O)C(F)(F)F,inactive
2,N#Cc1nc(COc2ccc(-c3ccccc3)cc2)oc1NCc1cccnc1,inactive
3,O=C1NC(=O)C2C1C(c1ccc([N+](=O)[O-])cc1)=NN2Cc1ccccc1 (configuration not stated),inactive
4,CCn1nccc1C(=O)Nc1ccc(S(=O)(=O)NC23CC4CC(CC(C4)C2)C3)cc1,inactive
5,COC(=O)c1ccc(NC(=O)c2ccccc2NS(=O)(=O)c2ccccc2)cc1,inactive
6,CCOC(=O)N1CC=C2C(C#N)=C(N)C(C#N)(C#N)[C@H](c3cccs3)[C@H]2C1,inactive
7,Cn1c(CN2CCOCC2)nc2cc(NC(=O)c3ccc(Cl)cc3)ccc21,inactive
8,COc1ccc(-c2nc(CCNC(=O)c3ccc(Br)o3)cs2)cc1,inactive
9,CCCCn1ccnc1C(=O)c1cccc(S(=O)(=O)N2c3ccccc3CC2C)c1 (configuration not stated),inactive
10,Cc1ccc(NC(=O)C(C)c2cccc(C(=O)c3ccccc3)c2)cc1 (configuration not stated),20.5% (active)
11,CCc1cc2c(N3CCN(c4nnc(CC)s4)CC3)ncnc2s1,inactive
12,CC(=O)c1c(C)[nH]c(C(=O)COC(=O)c2cccc(S(=O)(=O)N(C)c3ccccc3)c2)c1C,inactive
13,Cc1ccc(F)cc1NC(=O)Cc1nn(C)c(=O)c2ccccc12,inactive
14,CCOC(=O)c1cccc(NC(=O)CCn2nnc3ccccc32)c1,inactive
15,CN(c1cccc(NC(=O)c2ccc(CN3CCc4ccccc4C3)cc2)c1)S(C)(=O)=O,inactive
16,CN(Cc1cccnc1)C(=O)c1cc(COc2ccc3ncccc3c2)on1,inactive
17,O=C(O)c1ccc(NC(=O)C2CCCCC2)cc1,inactive
18,CC1CCN(C(=O)c2ccc(CSc3ccc(Cl)cc3)cc2)CC1,inactive
19,O=C1c2ccccc2C(Nc2ccc3c(c2)OCCO3)N1Cc1ccco1 (configuration not stated),inactive
20,CC(=O)c1cc(CN2CCC(C(=O)Nc3cccc(-c4cscn4)c3)CC2)cs1,inactive
21,Cc1ccc(N)cc1-n1c(C)ccc1C,inactive
22,O=C(Nc1nc(-c2ccc3c(c2)OCO3)cs1)c1ccncc1,inactive
23,O=C(COc1ccccc1)NCc1ccc2c(c1)OCO2,inactive
24,Cc1[nH]n(-c2cccc(Cl)c2)c(=O)c1-c1ccc(Cl)cc1,inactive
25,COc1ccc(CCC(=O)c2ccc(OC)cc2)cc1,inactive
26,O=C(CNCCC1=CCCCC1)Nc1ccccc1N1CCCCCC1,inactive

row,SMILES,calcium response (% of ionomycin)
1,COc1ccc2[nH]cc(/C=C(/C#N)S(=O)(=O)c3ccccc3)c2c1,inactive
2,CC(C)(C)C(=O)/C(C#N)=C/c1ccc(O)cc1,inactive
3,COc1ccc(S(=O)(=O)NCCCCOc2ccc(Cl)cc2)cc1,inactive
4,CCCCCc1ccc(-c2ccc(C(=O)O)cc2)nc1,inactive
5,Cc1ccc(C(=O)O)cc1-c1ccc(/C=C2\SC(=O)N(CC(=O)Nc3ccc4c(c3)OCO4)C2=O)o1,inactive
6,CCCOc1ccc(Cc2c(Cl)nc(SC)nc2NC)cc1,inactive
7,Cc1noc(C)c1COC(=O)c1cc2ccccc2cc1O,inactive
8,Cc1cccc(-n2c(SCC(N)=O)nc3c(c2=O)C2(CCCCC2)Cc2ccccc2-3)c1,inactive
9,CCCC(=O)Nc1ccccc1N1CCN(C(=O)c2ccccc2)CC1,inactive
10,COc1ccc(Cl)cc1NC(=O)CCS(=O)(=O)c1cc2c(cc1C)NC(=O)CO2,inactive
11,CSc1cccc(NC(=S)N(C(C)C)C(C)c2ccccn2)c1 (configuration not stated),inactive
12,O=C(COC(=O)CCc1c[nH]c(=O)[nH]1)Nc1ccccc1Cl,inactive
13,CN(C)c1cc[n+](Cc2ccccc2)cc1,inactive
14,Cn1c(=O)n(C)c2cc(S(=O)(=O)N3CCCc4ccccc43)ccc21,inactive
15,Cc1nc(SCC(=O)N2CCc3ccccc3C2)c2c(C)c(C)sc2n1,inactive
16,Cc1ccc(N2C(=O)S/C(=C/c3cn(C)c4ccccc34)C2=O)cc1,inactive
17,Cc1ccc(-c2noc(CSc3nnnn3-c3ccccc3)n2)cc1,inactive
18,CCOC(=O)C1=C(CN2CCc3ccccc32)NC(=O)NC1c1cccc([N+](=O)[O-])c1 (configuration not stated),inactive
19,Cc1ccc(-c2csc(-c3c[nH]c4ccccc34)n2)cc1,inactive
20,Cc1cccc(N=Nc2c(O)[nH]c3ccc(F)cc23)c1,inactive
21,O=C(CN1CCN(C(=S)NC2CCCC2)CC1)Nc1ccc(Oc2ccccc2)cc1,inactive
22,O=C(Nc1cccc(S(=O)(=O)Nc2ccc(Cl)cc2)c1)c1ccc2c(c1)OCCO2,inactive
23,Cc1ccc(C)c(N2CCN(C(=O)CCCCn3c(=O)[nH]c4ccccc4c3=O)CC2)c1,inactive
24,C=CCn1c(SCC(=O)Nc2nc3ccccc3s2)nnc1-c1ccccc1O,inactive
25,O=C(N/N=C/c1cc(Cl)cc([N+](=O)[O-])c1O)C(O)(c1ccccc1)c1ccccc1,inactive
26,Cc1cc(C)cc(NS(=O)(=O)c2ccc(Oc3ncc(C(F)(F)F)cc3Cl)cc2)c1,inactive

row,SMILES,calcium response (% of ionomycin)
1,Cc1nc(CNS(=O)(=O)c2ccc(Oc3ccccc3)cc2)cs1,inactive
2,CCC(=O)Nc1ccc2nc(C)n(Cc3ccccc3Cl)c(=O)c2c1,inactive
3,COc1ccc(NC(=O)C2=CC(c3ccc(OC)c(OC)c3)=NS(=O)(=O)N2C)cc1,inactive
4,Cc1ccc2c(c1)N(S(=O)(=O)c1cc(-c3cc(C)no3)ccc1C)CCO2,inactive
5,C=C(C)Cn1c(C)cc(C)c(S(=O)(=O)c2ccccc2C)c1=O,inactive
6,O=S1(=O)CCN(Cc2ccccc2Cl)CC1,inactive
7,CN1c2ccc(C=O)c3c(C=O)ccc(c23)N(C)C1(C)C,64.5% (active)
8,CSc1nsc(NC(=O)Nc2ccccc2)n1,inactive
9,COc1cc(CC(=O)Nc2nc(-c3ccc(F)c(F)c3)cs2)cc(OC)c1OC,inactive
10,S=C(NCc1cccs1)Nc1ccc(Cl)cc1,inactive
11,Cc1nc2c(C(=O)NCc3ccc4c(c3)OCO4)c[nH]n2c(=O)c1Cc1ccccc1F,inactive
12,COc1cccc(CNS(=O)(=O)c2ccc3c(c2)CC(C)N3C(=O)C2CCC2)c1 (configuration not stated),inactive
13,COc1ccc(CN(C)C(=O)CC(c2ccccc2)c2ccccc2)cc1,inactive
14,Cc1ccc(NC(=O)CN(C)CC(=O)Nc2cccc(F)c2)cc1[N+](=O)[O-],inactive
15,CSc1nnc2c(n1)OC(c1ccsc1)N(C(C)=O)c1ccccc1-2 (configuration not stated),inactive
16,Cc1ccc(C)c(N2CCN(S(=O)(=O)c3ccc4c(c3)oc(=O)n4C)CC2)c1,inactive
17,Cc1ccc2c(c1)N(CC(=O)N1CCCc3ccccc31)C(=O)C(C)O2 (configuration not stated),inactive
18,COC(=O)c1ccc(COC(=O)c2c(C)nn(Cc3ccccc3Cl)c2Cl)o1,inactive
19,Cc1nc2ccccc2cc1OCc1ccc(F)cc1,inactive
20,COc1ccc(CNc2nnnn2C)cc1,inactive
21,O=C(NC(=S)Nc1ccccc1C(=O)O)c1ccc(-c2ccc(Br)cc2)o1,29% (active)
22,Fc1ccc(CSc2nnc(-c3cc4c(s3)-c3ccccc3CC4)o2)cc1,inactive
23,COc1ccc(C(=O)NC2CCCc3c2cnn3-c2cccc(C)c2C)c(OC)n1 (configuration not stated),inactive
24,CCCCNC(=O)CSc1nc2n[nH]c(C)c2c(=N)n1-c1cccc(Cl)c1C,inactive

# Source: PubChem BioAssay AID652231 (Johns Hopkins Ion Channel Center, 2013)
